# Sampled rows, rich in hits. Any-hit rate of the full collection: about 14%.
# Giardia FBPA inh = Giardia lamblia aldolase inhibition | purified Giardia FBPA | Potency, µM (highest dose often 59.6 µM), without a hit: at the top dose activity, negative = inhibition, actives largely listed as inhibitors | AID 2451 | actives 0.71% (n = 290,000) | A8B2U2; also: potency is read from the fitted curve at half-maximal effect; nearly all actives have a fitted effect of over 55% in size
# Target sequence (A8B2U2 whole entry, looked up): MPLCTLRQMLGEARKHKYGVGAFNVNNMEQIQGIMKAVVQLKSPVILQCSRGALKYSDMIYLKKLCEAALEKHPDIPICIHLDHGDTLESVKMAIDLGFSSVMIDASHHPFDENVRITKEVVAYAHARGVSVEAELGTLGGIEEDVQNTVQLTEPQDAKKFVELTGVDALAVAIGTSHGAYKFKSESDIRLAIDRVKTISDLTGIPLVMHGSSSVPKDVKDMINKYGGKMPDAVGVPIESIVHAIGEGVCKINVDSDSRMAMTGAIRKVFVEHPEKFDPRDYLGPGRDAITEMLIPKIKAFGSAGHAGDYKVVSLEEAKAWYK
#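 40 nM FBPA preincubated 10 min at RT with compound (up to 57.5 uM final), then substrate plus GAPDH/TPI/NAD/arsenate coupling and diaphorase/resazurin added. Fluorescence read after 20 min at RT, 525/598 nm.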
# Pf growth 48h = inhibits P. falciparum growth in the first generation, 48 h | Potency, µM (series often up to 28.7 µM), for the others: top-dose activity change, negative = inhibition, usual class: inhibitors | actives 5.9% (n = 310,000) | P. falciparum luciferase growth in erythrocytes, 48 h | AID 504832; also: potency is read from the fitted curve at half-maximal effect
#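 Luciferase-expressing parasites in RBCs, 2% Hct / 0.1% parasitemia final; RPMI 1640 + 0.5% Albumax; 37 C, 5% CO2, one generation; luminescence read-out, lower signal = inhibition.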
# Pf growth 96h = P. falciparum growth inhibition at 96 hours; P. falciparum luciferase reporter growth, 96 h; actives 6.9% (n = 320,000); AID 504834; Potency, µM (titrated, usually from 28.7 µM), without a hit: at the top dose activity change, negative = inhibition, actives largely listed as inhibitors; also: potency is read from the fitted curve at half-maximal effect
#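 P. falciparum expressing integrated firefly luciferase grown in erythrocytes (2% hematocrit, 0.05% parasitemia final) with compounds for 96 hours at 37 C, 5% CO2. Growth inhibition read as loss of luminescence after adding luciferase detection reagent.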
# Sm TGR block = inhibitors of Schistosoma mansoni thioredoxin glutathione reductase | actives 3% (n = 360,000) | purified TGR, DTNB reduction, TNB absorbance 405 nm | AID 485364 | Potency, µM (doses to about 114 µM), without a hit: top-dose activity change, negative = inhibition, actives largely listed as inhibitors | Q962Y6; also: potency is read from the fitted curve at half-maximal effect; nearly all actives have a fitted effect of over 60% in size
#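 Kinetic colorimetric format: TGR-catalysed, NADPH-driven DTNB reduction monitored via TNB absorbance. Enzyme dispensed at 20 nM; compound exposure 15 min at room temperature before reaction start.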
# HCMV antiviral = human cytomegalovirus inhibition; HFF cells, HCMV-luciferase reporter, 72 h; hits give low values; activity change, negative = inhibition, % at 57.5 µM; actives 4.5% (n = 410,000); in the data active = activity change below about -60%; inconclusive = no clear call, values can overlap the other calls; inactive = above about -39%
#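 Cell-based, HFFs, 1000 cells/well, 16 h 37C; cpds in DMSO + HCMV-luc, MOI 1 PFU/cell; 72 h 37C; OneGlo luminescence after 5 min RT; norm. to buffer vs Salinomycin 10uM.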
# * hit, by the source's call; u = inconclusive; x = not tested or not shown; ! = not confirmed by another sample; [ ] = another dose, or the depositor's remark. Unless noted, calls follow the shape of the dose curve; as a rule, active = well fitted curve in the direction sought with a large enough effect; inconclusive = small, poorly fitted or top-dose-only effect, or another doubt; inactive = no such curve, though single readings can be large; an effect the other way counts as inactive or inconclusive. % is scaled to controls: 0 for no effect and ±100 for the full control effect.
SMILES,Giardia FBPA inh,Pf growth 48h,Pf growth 96h,Sm TGR block,HCMV antiviral
COc1ccc(-c2csc3ncnc(N4CCN(c5cccc(OC)c5)CC4)c23)cc1,x,u,u,-18%,-24
CC(=O)c1ccc(NC(=O)CSc2nc(-c3ccccc3C)nc3c2c(=O)n(C)c(=O)n3C)cc1,x,x,x,50µM*,10
COc1ccccc1N1CCN(CCS(=O)(=O)c2cc(Cl)ccc2Cl)CC1,x,x,x,x,-20
CC1(C(=O)NS(=O)(=O)C2CC2)CCCN(C(=O)c2cccnc2Oc2ccccc2)C1 (centres undefined),x,x,x,x,10
CCCCNc1c(-c2ccc(SC3CCCCC3)c(OC)c2)nc2ccc(C)cn12,x,x,x,x,-71*!
Cc1c(C(=O)OCC(=O)NCCc2ccc(S(N)(=O)=O)cc2)oc2ccccc12,x,-17%,u,0%,-22
COc1ccc(C(=O)N2CCn3c(C)ccc3C2C)cc1 (centres undefined),u,u,-4%,28µM*,-36
O=C(O)/C=C/C(=O)Nc1ccccc1SC(F)(F)F,7%,0%,0%,8.9µM*,-1
O=C(Nc1cccc(F)c1)Nc1cccc(Cl)c1,6%,u,u,-3%,-26
COc1ccc(CN(C(=O)c2snc(C(N)=O)c2N)C(CC(C)C)C(=O)NC2CCCCC2)cc1 (centres undefined),10%,12µM*,u,1%,u
CCN(CC)S(=O)(=O)c1ccc(Cl)c(NC(=O)c2ccc(C#N)cc2)c1,-4%,-18%,-7%,-15%,u
CCOC(=O)c1sc(NC(=O)c2ccc(S(=O)(=O)N(C)C)cc2)cc1C,-14%,x,5.2µM*,-12%,-87*
O=C(Nc1ccc(OC(F)F)cc1)c1cc(S(=O)(=O)N2CCCCC2)ccc1N1CCOCC1,x,u,4.7µM*,-6%,-15
Cc1ccc(NC(=S)Nc2cccc3cnccc23)cc1C,u,u,u,u,-27
COc1ccc(NS(=O)(=O)c2cccc(C(=O)NCC(c3ccc(OC)cc3)N3CCCC3)c2)cc1 (centres undefined),x,6.6µM*,7.4µM*,-14%,-16
COc1cc(/C=C2/SC(=S)N(c3c(C)n(C)n(-c4ccccc4)c3=O)C2=O)ccc1O,-16%,-14%,28%,-11%[57.1 µM],-31
Cc1cccc(CN2C(=O)/C(=C\c3ccc(C(=O)NCCN4CCOCC4)cc3)Sc3ccccc32)c1,x,u,u,-6%,x
CCOc1ccccc1N(CC(=O)Nc1cc(OC)ccc1OC)S(=O)(=O)c1ccccc1,-2%,u,48%,3%,-102*
COc1cc(-c2n[nH]c(=S)n2-c2cc(C(F)(F)F)ccc2Cl)cc(OC)c1OC,-2%,-13%,u,-19%,18
C=C1C(=O)O[C@H]2C[C@]3(C)C([C@@H](OC(=O)/C(C)=C/C)[C@H]12)[C@](C)(O)CC[C@H]3O (some centres undefined),13%,-20%,-9%,14µM*,-39
Cc1cc(C(=O)CC#N)c(C)n1-c1ccc(OC(F)F)cc1,-4%,u,13µM*,2%,-35
COc1ccc(NC(=O)c2cc(-c3ccccn3)nc3ccccc23)cc1S(=O)(=O)N(C)C,x,u,-25%,0%,-11
COc1ccc(C(=O)N/N=C/c2c[nH]c3ccccc23)cc1,25%,27%,-16%,-1%,27
CCC(C)N(NC(C)=O)c1nc(Cl)nc(NC(C)C)n1 (centres undefined),13%,2.1µM*,u,-4%,25
COc1cc(C(c2c(C)[nH][nH]c2=O)c2c(C)[nH][nH]c2=O)cc(Br)c1OC,-16%,23%,7.4µM*,0%,-18
SMILES,Giardia FBPA inh,Pf growth 48h,Pf growth 96h,Sm TGR block,HCMV antiviral
Cc1cc2ccccn2c1C(=O)c1ccc(S(=O)(=O)N(C)C)cc1,2%,-15%,4%,13%,-66*
COc1ccccc1CNC(=O)C1CCC(CNS(=O)(=O)c2ccc(F)cc2)CC1 (centres undefined),6%,0%,0%,2%,-16
COc1ccc(-n2nc(C(=O)Nc3ccc4c(c3)OCO4)c3ccccc3c2=O)cc1,2%,10µM*,3%,-2%,2
Cc1nnc(Sc2cc(C(=O)NCCCN(C)Cc3ccccc3)c3ccccc3n2)s1,2%,u,2.1µM*,4%,-23
CC(=O)NC(c1ccccc1)c1nc(-c2ccc(F)c(Cl)c2)cs1 (centres undefined),x,x,x,x,15
O=C(CN1CCCCCC1)N/N=C/c1cccc(Cl)c1Cl,-13%,37%,0%,-6%,u
COc1ccc(N2CCN(c3nccs3)CC2)cc1,10%,74%,90%,4%,89
CC1CCc2nc(NC(=O)c3ccco3)sc2C1 (centres undefined),-3%,37%,-2%,-3%,-78*
Cc1ccccc1C(=O)N=c1ccn(-c2nc3ccccc3nc2NS(=O)(=O)c2ccc(F)cc2)cc1,-6%,-13%,-6%,-1%,-61*
COc1cc(C(=O)N2CCC(NC(=O)C(Cc3ccc(C)cc3)NC(C)=O)CC2)cc(OC)c1OC (centres undefined),-8%,-4%,5.9µM*,3%,x
Cc1ccc(C(=O)N/C(=C/c2ccco2)C(=O)NCC2CCCO2)cc1 (centres undefined),0%,42%,u,-19%,-15
COCc1ccc([C@@H]2C[C@H]3CN(Cc4ccccc4C)C(=O)[C@]34CCCN24)o1,0%,-15%,u,-36%,-29
CC(O)(c1ccccc1)C(c1ccccc1)C1CCCCN1 (centres undefined),-1%,-15%,u,4%,6
COc1ccc(NC2CCCN(C(=O)CCCn3cncn3)C2)cc1OC (centres undefined),u,-4%,2.6µM*,-30%,-14
CCN(CC)c1ccc(/C=C(\C#N)C(=O)c2ccc(Br)cc2)cc1,0%,0%,9%,-5%,-65*
O=S(Cc1ccccc1)CC(O)(c1ccc(Cl)cc1)c1ccc(Cl)cc1 (centres undefined),11%,u,u,3%,-92*
CC1CCN(c2c(NCC3CCC(C(=O)N4CCc5ccccc5C4)CC3)c(=O)c2=O)CC1 (centres undefined),-4%,x,-18%,-10%,0
CC(C)(C)OC(=O)N1CCC(c2c(C(=O)N3CCN(C(=O)c4ccco4)CC3)cnn2-c2ccccc2)CC1,x,x,x,u,0
CCc1ccccc1NC(=O)CCc1c(C)nn(-c2ccc(N3CCOCC3)nn2)c1C,-6%,-10%,59%,3%,-62*!
Cc1ccc(S(=O)(=O)Nc2cc(Cl)c3oc4c(c3c2)CCCC4)cc1,x,x,x,-9%,-2
Cc1cccc(/C=N/NC(=O)c2ccc(NC(=O)c3cccc(Cl)c3)cc2)n1,-6%,u,71%,-11%,-22

# Screens from PubChem BioAssay.
